Assay outcomes deposited in PubChem by University of Kansas High Throughput Screening Laboratory.
This excerpt belongs to a sample that is enriched for hits.
mHTT-CaM PPI inh: mHTT-calmodulin interaction abrogation | P42858 | AlphaScreen His-mHTT/GST-CaM binding, luminescence | inhibition, % at 15 µM | 190,000 compounds, 3.6% hits | AID 1671202
Pf apPOL inh: Pf-apPOL DNA polymerase inhibition; Recombinant Pf-apPOL, molecular beacon fluorescence, 1.5 h; inhibition, % at 10 µM; 210,000 compounds, 0.25% hits; AID 1794808
Large screens that a line does not name were inactive. No stated cut-off is given here; in the data, active means inhibition above about 50%; inactive means the rest.

CCCCC1=NN(C(=O)c2ccccc2Cl)C(O)(C(F)(F)F)C1 (stereo unspecified)	none
CCN(c1cccc(C)c1)S(=O)(=O)c1ccc2c(c1)CC(C)N2C(C)=O (stereo unspecified)	none
Cc1ccc(N(CC(=O)Nc2ccc(C(N)=O)cc2)S(=O)(=O)c2ccc(F)cc2)cc1	none
Cc1ccc(NC(=O)c2cc(C3CC3)n3nccc3n2)c(C)c1	none
COc1ccccc1CC(=O)N1CCN(c2ccc(-c3ccccn3)nn2)CC1	mHTT-CaM PPI inh 100
CCOCCCNC(=O)N1CCC(N2CCN(Cc3cccc(C)c3)C2=O)CC1	none
Cc1ccc2nc(=O)c3cc(F)c(F)c(F)c3n2c1	none (no result: Pf apPOL inh)
O=[N+]([O-])c1ccccc1CNc1ccc2c(c1)CCC2	mHTT-CaM PPI inh 94
CCN1c2ccc(C)cc2C(=O)NC12CCN(C(=O)c1ccc(Cl)cc1)CC2	none
CCC(C)Nc1nc(C)nc2c1c(C)nn2-c1ccccc1 (stereo unspecified)	mHTT-CaM PPI inh 99
CS(=O)(=O)c1c(Cl)cc(Cl)cc1Cl	none (no result: Pf apPOL inh)
COc1ccc(-c2nnc(Nc3ccc(OC)c(C(N)=O)c3)c3ccccc23)cc1	mHTT-CaM PPI inh 60
CC(C)N1CCN(C(=O)c2csc(N3CCN(c4ccccc4F)CC3)n2)CC1	none
COc1ccccc1CN1CCc2nc(Nc3ccc(F)cc3F)ncc2C1	none
Cc1ccc(-c2ccc(CN3C(C(C)C)C(=O)N(Cc4cn(CC5CCCCC5)nn4)CCS3(=O)=O)cc2)cc1 (stereo unspecified)	none
Cc1cc(Cl)ccc1OCC(O)CN1CCN(C)CC1 (stereo unspecified)	none
CCc1ccc(NC(=O)N2CC(CC)Oc3ccccc32)cc1 (stereo unspecified)	none
C[C@H](c1ccccc1)N1C[C@H](COCc2ccccc2)Oc2cc(N3CC[C@@H](O)C3)ccc2S1(=O)=O	mHTT-CaM PPI inh 53.6
O=C(/C=C/c1ccc2c(c1)OCO2)NC1(C(=O)Nc2ccc3c(c2)OCO3)CCCCC1	none
O=C(CCCOc1ccccc1)N1CCN(c2cccc(Cl)c2)CC1	mHTT-CaM PPI inh 70
Cc1ccccc1CC(=O)Nc1cccn2c(C)nnc12	none
COc1ccc(CCNC(=O)CSc2ncnc3c2nnn3C)cc1OC	none
O=S(=O)(c1cccn2cnnc12)N(Cc1cccc(F)c1)c1ccc(F)c(F)c1	none
O=C1C(=Cc2c[nH]c3ccccc23)Oc2cc(O)ccc21	none
Cc1c(C)c2cc3c(-c4ccc(Cl)cc4)coc3cc2oc1=O	Pf apPOL inh 90.9
NC(=O)c1ccsc1NC(=O)c1ccc(S(=O)(=O)N2CCc3ccccc3C2)cc1	none
CC(NC(=O)Nc1cccc(Cl)c1)c1ccccc1 (stereo unspecified)	none
CCN(CCC#N)c1ccc(N=Nc2ccc([N+](=O)[O-])cc2)cc1	mHTT-CaM PPI inh 53
CC(C)NC(=O)N1CCC2(CC1)Nc1cc(F)ccc1-n1cccc12	none
CN(C)c1ccc(/C=C/CN2CCN(Cc3ccccc3)CC2)cc1	mHTT-CaM PPI inh 56.0
CN(C)C=C1Cc2ccccc2C1=O	none (no result: mHTT-CaM PPI inh)
Cc1cccc(CNC(=O)c2nn(C)c3c2CN(C(=O)c2ccc(F)cc2)CC3)c1	mHTT-CaM PPI inh 51
Cc1cc(C)cc(-n2cc3c(c2-c2ccccc2)c(=O)n(C)c(=O)n3C)c1	Pf apPOL inh 83
CC(C)NC(=O)N1CCN(c2cc(-c3cccc(F)c3)ncn2)CC1	none
Cc1nc2c(C(=O)NC3CC3)cnn2c(C)c1Cc1cccc(Br)c1	mHTT-CaM PPI inh 92.0
COc1ccc(C=C2Oc3cc(C)cc(O)c3C2=O)cc1	none
CC(CNC(=O)CCc1nc(-c2ccc(N3CCCC3)cc2)no1)c1ccccc1 (stereo unspecified)	none
CCN(CC)c1ccc(N=Nc2c(O)ccc3ccccc23)cc1	none (no result: mHTT-CaM PPI inh)
COc1cccc(Oc2coc3cc(OC(=O)c4ccccc4)ccc3c2=O)c1	none
O=C1CCC[C@@H]2C[C@@]3(C[C@@H]4CCN1[C@H]24)Nc1cc(Cl)c(Cl)cc1NC3=NCc1ccccc1	mHTT-CaM PPI inh 98.3
CC(=O)Nc1ccc(Nc2nnc(-c3ccc(O)cc3)c3ccccc23)cc1	none
N#CC1=C(N)Oc2cc(O)ccc2C1c1ccccc1Br (stereo unspecified)	none
COc1ccc(C)cc1NS(=O)(=O)c1ccc2[nH]c3c(c2c1)CCCC3	mHTT-CaM PPI inh 81
Cc1noc(-c2nn(C)c3c2CN(C(=O)c2c(F)cccc2F)CC3)n1	none
O=C(Nc1c2c(nn1-c1ccccc1)CSC2)c1cccs1	none
CCn1cc(/C=C2\C(=O)NC(=O)N(c3ccc(C)cc3)C2=O)c2ccccc21	mHTT-CaM PPI inh 53.0
COc1cccc(Nc2ncc3c(n2)CCN(Cc2cc(OC)ccc2OC)C3)c1	none
Cc1[nH]nc2nc(SCC(=O)NCc3ccco3)n(-c3cccc(Cl)c3)c(=N)c12	mHTT-CaM PPI inh 50.0
Cc1ccc(S(=O)(=O)N2CCSC2c2ccccc2)cc1[N+](=O)[O-] (stereo unspecified)	none
Cc1cc(=O)oc(C)c1C(=O)NCc1ccccn1	mHTT-CaM PPI inh 57
COc1cc(NC=C(C#N)C(=O)NC(C)=O)c(OC)cc1Cl	none (no result: mHTT-CaM PPI inh)
Cc1ccc(SCC(=O)N2CCC(C(F)(F)F)CC2)cc1	none (no result: mHTT-CaM PPI inh)
COc1ccc([C@H]2C[C@@H](O)[C@H](n3cc(-c4ccc(F)cc4)nn3)CN2CC2CCCCC2)cc1	none
CC(=O)C1=C(C)NC(SCc2ccccc2)=C(C#N)C1c1sccc1C (stereo unspecified)	none
Cc1cccc(-n2cnc3cc(C(=O)NC4CCCC4)ccc32)c1	none
Cc1cc(C)cc(N2CCC(C(=O)NCc3ccc(F)cc3)C2=O)c1 (stereo unspecified)	none
Cc1nc2ncccn2c1-c1csc(N)n1	none (no result: Pf apPOL inh)
COc1ccc(Br)cc1/C=C1/N=C(c2cccc([N+](=O)[O-])c2)OC1=O	none
O=C(Nc1ccc(C(=O)O)cc1)/C(=C/c1ccco1)NC(=O)c1ccc(Br)o1	none
CC(C)(C)c1csc(CN2CCN(CC(=O)NCc3ccccc3)CC2)n1	none
CCS(=O)(=O)N1CCN(c2nc(C)nc(C)c2Cc2ccc(Cl)cc2)CC1	mHTT-CaM PPI inh 53.2
CN(CCc1ccccc1)c1cc2c(c3c1ccn3C)C1CCC2O1 (stereo unspecified)	mHTT-CaM PPI inh 99
O=c1oc2cc3occ(-c4ccc(F)cc4)c3cc2c2c1CCCC2	none
COc1cc2c(cc1OC)C(C)N(c1ccc(N3C(=O)CC(C)C3=O)cc1[N+](=O)[O-])CC2 (stereo unspecified)	mHTT-CaM PPI inh 60.0
O=C(NC(Nc1ccc(I)cc1)C(Cl)(Cl)Cl)c1cccs1 (stereo unspecified)	mHTT-CaM PPI inh 84
COc1ccccc1-n1c(SCC(=O)Nc2ccccc2F)nc2c(c1=O)SCC2	none
COc1ccc(/C=c2\sc3nc(-c4cccc(Cl)c4)nn3c2=O)c(OC)c1	none
CC1CC=C2C(C#N)=C(N)C(C#N)(C#N)C(c3cccc(Cl)c3)C2C1 (stereo unspecified)	mHTT-CaM PPI inh 70
CC(C)(O)C#Cc1ccc(N2C(c3ccsc3)=Cc3ccc(F)cc3C2c2c[nH]c3ccc(C#N)cc23)cc1 (stereo unspecified)	none
COc1ccc(Oc2ccc(C(F)(F)F)cc2NS(=O)(=O)c2cccc3nonc23)cc1	none (no result: mHTT-CaM PPI inh)
OCCN=Cc1c(O)n(-c2c(Cl)cccc2Cl)c2ccccc12	mHTT-CaM PPI inh 85
Cc1nc(C(=O)NCCc2ccccn2)c(C)n1C1CCN(S(C)(=O)=O)CC1	none
O=C(NCC1CCCCC1)c1cc(=O)c(OCc2ccccc2)co1	none
